Measurements taken from the supplement of paper PMC10933113.
Where a name gives a salt, the structure may show the parent alone. ± gives the uncertainty stated by the source.

What follows are molecules tested on THP-1 (assay: CD86 surface expression induction over DMSO control (% over DMSO); higher = stronger dendritic cell activation). Details: exposure time: 24 h.
Experimental: (§1)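 hCLAT-like CD54 and CD86 surface expression on THP1 cells after 24 h exposure at a single concentration (highest non-cytotoxic concentration, or 100-200 µM if not cytotoxic). Flow cytometry (iQue) was run on 5,000 live cells.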

| SMILES | CD86 surface expression induction |
| --- | --- |
| NC(=O)N/N=C/c1ccc([N+](=O)[O-])o1 [Nitrofurazone] (200 µM) | 5.94 ± 3.7 |
| CC(C)NC(=O)c1ccc(C=O)cc1 [N-isopropyl-4-formylbenzamide] (100 µM) | -3.04 ± 5.2 |
| O=C(N/N=C/c1ccccc1O)c1ccncc1 [Salinazid] (10 µM) | 7.77 ± 2.8 |
| CCCCCCCCN [n-Octylamine] (100 µM) | -6.07 ± 0.55 |
| CC(C(=O)O)c1ccc(/C=C2\CCCCC2=O)cc1 (stereo not drawn) [Pelubiprofen] (100 µM) | -4.77 ± 4.1 |
| CN(C)c1ccc(C(=C2C=CC(=[N+](C)C)C=C2)c2ccccc2)cc1 [Malachite green oxalate*] (10 µM) | 195 ± 53 |
| COc1ccc2cc(CCC(C)=O)ccc2c1 [Nabumetone] (100 µM) | -3.23 ± 4.6 |
| C=CC(C)(CCC=C(C)C)OC(=O)CC(C)C (stereo not drawn) [Linalyl isovalerate] (200 µM) | 4.35 ± 0.78 |
| NC(=S)NC(N)=S [2,4-Dithiobiuret] (200 µM) | 26.6 ± 0.3 |

Each molecule was assayed on THP-1 (assay: CD54 surface expression induction over DMSO control (% over DMSO); higher = stronger dendritic cell activation). Details: exposure time: 24 h.
Experimental: as §1

| SMILES | CD54 surface expression induction |
| --- | --- |
| O=c1cc(-c2ccccc2)oc2cc(O)cc(O)c12 [Chrysin] (100 µM) | 18.9 ± 1.4 |
| C=CCOC(=O)/C=C\C(=O)OCC=C [Diprop-2-en-1-yl (2Z)-but-2-enedioate] (203 µM) | -3.66 ± 5.6 |
| NC(=O)N/N=C/c1ccc([N+](=O)[O-])o1 [Nitrofurazone] (200 µM) | 15.9 ± 5.6 |
| O=C(Oc1ccccc1)c1ccccc1O [Phenyl salicylate] (200 µM) | -8.79 ± 7.5 |
| C=CC(=O)OCCCCCCOC(=O)C=C [1,6-Hexanediol diacrylate] (100 µM) | -4.54 ± 2.9 |
| Oc1ccc2cc(SSc3ccc4cc(O)ccc4c3)ccc2c1 [6-Hydroxy-2-naphthyl disulfide] (100 µM) | 71.9 ± 1.4 |
| Clc1ccc(C(Cn2ccnc2)OCc2c(Cl)cccc2Cl)c(Cl)c1 (stereo not drawn) [Isoconazole] (100 µM) | 56.6 ± 9.5 |
| CCCCCCCCCCCCCCCC[N+](C)(C)Cc1ccccc1 [Benzylhexadecyldimethylammonium chloride] (10 µM) | 20.1 ± 7.5 |
| CCCCOCCOCCOCCO [2-[2-(2-Butoxyethoxy)ethoxy]ethanol] (115 µM) | 20.1 ± 15 |
| Cn1sccc1=O [2-Methyl-4-isothiazolin-3-one hydrochloride] (10 µM) | -19.5 ± 27 |
| CC(C)NC(=O)c1ccc(C=O)cc1 [N-isopropyl-4-formylbenzamide] (100 µM) | -11.6 ± 1.7 |
| O=C(N/N=C/c1ccccc1O)c1ccncc1 [Salinazid] (10 µM) | 17.1 ± 8.6 |
| N=C1C=CC(=C(c2ccc(N)cc2)c2ccc(N)cc2)C=C1 [C.I. Basic Red 9 monohydrochloride] (10 µM) | 10.7 ± 6.1 |
| Nc1ncn([C@@H]2O[C@H](CO)[C@@H](O)[C@H]2O)c(=O)n1 [5-Azacytidine] (10 µM) | -4.02 ± 3.5 |
| CCCCCCCCN [n-Octylamine] (100 µM) | -6.09 ± 0.05 |
| c1ccc2[nH]c(-c3cscn3)nc2c1 [Thiabendazole] (100 µM) | -2.19 ± 1.1 |
| Oc1ccc2ccccc2c1N=Nc1ccccc1 [C.I. Solvent Yellow 14] (200 µM) | -0.27 ± 5.9 |
| CC(C)(C)c1cc(O)ccc1O [tert-Butylhydroquinone] (100 µM) | 48.9 ± 12 |
| CC(C)=CCC1C(=O)N(c2ccccc2)N(c2ccccc2)C1=O [Feprazone] (200 µM) | 62.3 ± 3 |
| Oc1c(Br)cc(Br)c2cccnc12 [Broxyquinoline] (100 µM) | 49.3 ± 18 |
| CCCCCOc1ccccc1/C(=C\SC)n1ccnc1 [Neticonazole] (100 µM) | 17.2 ± 5 |
| O=C1c2cccc(O)c2C(=O)c2c(O)cccc21 [Danthron] (100 µM) | 16.5 ± 0.49 |
| COc1ccc(C(=O)/C(Br)=C\C(=O)O)cc1 [Cytembena] (200 µM) | 62.5 ± 6.9 |
| CC(C(=O)O)c1ccc(/C=C2\CCCCC2=O)cc1 (stereo not drawn) [Pelubiprofen] (100 µM) | -1.67 ± 0.26 |
| CCCOc1ccc2[nH]c(NC(=O)OC)nc2c1 [Oxibendazole] (100 µM) | -37.7 ± 6.7 |
| CN(C)c1ccc(C(=C2C=CC(=[N+](C)C)C=C2)c2ccccc2)cc1 [Malachite green oxalate*] (10 µM) | 132 ± 20 |
| C=CCOC(Cn1ccnc1)c1ccc(Cl)cc1Cl (stereo not drawn) [Imazalil sulfate] (100 µM) | 11.6 ± 11 |
| CCCSS/C(CCO)=C(/C)N(C=O)Cc1cnc(C)nc1N [Prosultiamine] (10 µM) | -0.63 ± 2.5 |
| COc1ccc2cc(CCC(C)=O)ccc2c1 [Nabumetone] (100 µM) | -12.2 ± 1.2 |
